# Screens as filed in PubChem BioAssay.
# JMJD2A Tudor = blocks the human JMJD2A Tudor domain | O75164 | Potency, µM (top dose mostly 114 µM), for the others: at the highest dose activity change, negative = inhibition, actives largely listed as inhibitors | AID 504339 | AlphaScreen JMJD2A-Tudor / H3K4me3 peptide binding | hit rate 4.4% among 390,000; further: on the % scale 0 is the no-effect control and ±100 the full control effect; nearly all actives have a fitted effect of over 50% in size
# Target sequence (O75164 whole entry, looked up, the tested form may be a part): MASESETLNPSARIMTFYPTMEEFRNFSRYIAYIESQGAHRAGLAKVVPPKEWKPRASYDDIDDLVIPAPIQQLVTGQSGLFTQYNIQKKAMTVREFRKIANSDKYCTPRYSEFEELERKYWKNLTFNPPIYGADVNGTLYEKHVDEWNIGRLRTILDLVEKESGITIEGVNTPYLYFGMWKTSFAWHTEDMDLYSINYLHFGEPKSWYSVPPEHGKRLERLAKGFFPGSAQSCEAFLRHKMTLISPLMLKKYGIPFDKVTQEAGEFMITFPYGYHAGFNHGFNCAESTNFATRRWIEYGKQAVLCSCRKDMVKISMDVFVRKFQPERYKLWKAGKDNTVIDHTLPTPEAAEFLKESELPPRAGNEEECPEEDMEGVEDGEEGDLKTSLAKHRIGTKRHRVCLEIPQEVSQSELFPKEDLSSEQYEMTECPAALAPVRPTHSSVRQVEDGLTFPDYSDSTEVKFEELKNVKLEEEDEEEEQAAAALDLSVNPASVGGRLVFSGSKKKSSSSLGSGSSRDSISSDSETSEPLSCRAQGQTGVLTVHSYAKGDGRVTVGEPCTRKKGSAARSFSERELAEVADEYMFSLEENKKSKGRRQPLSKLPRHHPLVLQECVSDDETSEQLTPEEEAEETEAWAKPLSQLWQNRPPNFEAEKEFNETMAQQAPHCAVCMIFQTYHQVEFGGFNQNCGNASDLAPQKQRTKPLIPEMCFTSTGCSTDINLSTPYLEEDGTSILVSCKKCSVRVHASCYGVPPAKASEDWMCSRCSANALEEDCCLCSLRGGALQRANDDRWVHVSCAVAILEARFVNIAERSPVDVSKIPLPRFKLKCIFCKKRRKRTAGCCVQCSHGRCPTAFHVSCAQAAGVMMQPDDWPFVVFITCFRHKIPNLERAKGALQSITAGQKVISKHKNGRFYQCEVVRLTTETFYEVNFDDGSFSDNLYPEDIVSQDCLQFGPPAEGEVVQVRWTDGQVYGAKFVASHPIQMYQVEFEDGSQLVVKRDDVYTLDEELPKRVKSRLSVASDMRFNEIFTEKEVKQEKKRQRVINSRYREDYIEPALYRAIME
# G9a inh = blocks human histone lysine methyltransferase G9a; Q96KQ7; G9a H3K9 monomethylation, AlphaScreen, 2 h; Potency, µM (series often up to 102 µM), inactives show at the highest dose activity, negative = inhibition, hits mostly inhibitors; hit rate 8.8% among 350,000; AID 504332; further: on the % scale 0 is the no-effect control and ±100 the full control effect; nearly all actives have a fitted effect of over 75% in size
#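 G9a (20 nM) preincubated 15 min RT with compounds, then 500 nM biotinylated H3K9 peptide and 20 uM SAM added; 2 h RT reaction. Monomethyl-H3K9 product detected by AlphaScreen with anti-H3K9me1 antibody, streptavidin donor and anti-rabbit IgG acceptor beads.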
# Sfp PPTase inh = blocks B. subtilis Sfp PPTase activity; hit rate 3.5% among 310,000; AID 1490; Biochemical Sfp PPTase activity, qHTS; Q9F4F7; Potency, µM, inactives show largest response in the series, negative = inhibition, most hits filed as inhibitors;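 further: the enzyme is Sfp with the accession as filed and its product quenches rhodamine fluorescence; 0% = enzyme reaction without inhibitor and -100% = no enzyme wells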
#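 Buffer: 50 mM Hepes-Na pH 7.6, 10 mM MgCl2, 0.01% Nonidet P-40, 0.01% BSA. Enzyme 15 nM, pre-exposed to compound 15 min; substrates then added and fluorescence change tracked over 30 min.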
# HP1b binding inh = inhibitors of HP1-beta chromodomain binding to methylated histone tails | P83916 | AlphaScreen HP1-beta / biotin-H3K9me3 peptide binding | Potency, µM (top dose mostly 114 µM), for the others: at the highest dose activity change, negative = inhibition, usual class: inhibitors | hit rate 0.56% among 390,000; further: nearly all actives have a fitted effect of over 70% in size
#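 HP1-beta protein (50 nM final) preincubated 30 min at room temperature with biotinylated H3(1-18)K9me3 peptide (50 nM) in PBS pH 7.4, 0.01% Tween-20, then compound added for 30 min. AlphaScreen streptavidin donor/nickel chelate acceptor beads (10 ug/mL final), 30 min dark, luminescence read.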
# L3MBTL1 block = L3MBTL1 (human) inhibition | Q9Y468 | AID 485360 | AlphaScreen L3MBTL1–H3K9me1 peptide binding | Potency, µM (top dose mostly 57.1 µM), for the others: at the highest dose activity, negative = inhibition, most hits filed as inhibitors | hit rate 0.66% among 230,000; further: on the % scale 0 is the no-effect control and ±100 the full control effect; nearly all actives have a fitted effect of over 60% in size
#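 Displacement of a biotinylated histone H3(1-15) peptide monomethylated at Lys9 (75 nM) from L3MBTL1 (50 nM) was measured by AlphaScreen after a 30 min room-temperature compound incubation; cefsulodin titration served as intraplate control.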
# BAZ2B block = BAZ2B (human) inhibition | Q9UIF8 | AlphaScreen BAZ2B-H3K14Ac peptide displacement | Potency, µM (top dose mostly 114 µM), inactives show top-dose activity change, negative = inhibition, usual class: inhibitors | hit rate 4.4% among 360,000 | AID 504333; further: on the % scale 0 is the no-effect control and ±100 the full control effect; nearly all actives have a fitted effect of over 60% in size
#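 Inhibition is scored as reduced AlphaScreen emission. The BAZ2B/b-H3(5-23)K14Ac complex (50 nM each) in PBS pH 7.4, 0.01% Tween-20 meets compound (up to 110 uM) for 30 min at RT before bead addition.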
# The depositor's hits bear a star; ? = inconclusive; . = no result given; [ ] = another dose, or the depositor's remark. This is a sample that favours compounds with a hit; in the whole collection about 12% have one here. The call rests on the fitted dose curve; in most records, active means well fitted curve in the direction sought with a large enough effect; inconclusive means small, poorly fitted or top-dose-only effect, or another doubt; inactive means no such curve, though single readings can be large; an effect the other way counts as inactive or inconclusive. Potency means the concentration at half of the fitted maximal effect.
SMILES,JMJD2A Tudor,G9a inh,Sfp PPTase inh,HP1b binding inh,L3MBTL1 block,BAZ2B block
O=S(=O)(c1ccc(F)cc1)c1nc(-c2ccccc2F)oc1N1CCCCC1,-25.2%,?,?,-12.5%,.,?
CCCC(=O)Nc1nc(-c2ccc(OC)cc2)cs1,-11.5%,10.6%[12.7 µM],12.6%,10.6%,.,-4.9%
Cc1ccc(S(=O)(=O)c2ccc(Cl)cc2)cc1S(N)(=O)=O,-14.1%,17.6%,23.8%,20.2%,-3.0%,6.4%
COc1ccc(NC2=NCCC(=O)N2Cc2cccs2)cc1,-25.7%,44.7µM*,?,45.2%,-0.7%,?
COC(=O)c1ccc(NC(c2ccc(Cl)cc2)P(=O)(OC)OC)cc1 (configuration not stated),-16.2%,?,3.3%,10.4%,-16.1%,-24.6%
CN(C)CCCN(C(=O)c1cc(Cl)sc1Cl)c1nc2cc3c(cc2s1)OCO3,?,50.1µM*,-5.2%,-0.3%,.,?
COc1ccc(-c2cnc3n2CCCCC3)cc1,-1.7%,-15.9%,20.1%,4.4%,-19.9%,-16.6%
CCN(CC)CCOC(=O)c1ccc(NC(=O)CCCN2C(=O)/C(=C\c3cccs3)SC2=S)cc1,25.1µM*,.,50.1µM*,?,.,20µM*
CNC(=O)Nc1ccc2snnc2c1,-15.6%,50.1µM*,-4.1%,27.6%,.,14.1%
COc1cccc(NC(=S)NNC(=O)c2c([N+](=O)[O-])c(C)nn2C)c1,-10.8%,-2.0%[59 µM],4.8%,17.1%,-0.7%,0.3%
S=c1[nH]ccn1-c1ccccc1Cl,22.4µM*,15.8µM*,0.4%,31.6%,-1.3%,-13.3%
COC(=O)CCc1ccc(O)cc1,-16.3%,-1.0%[12.7 µM],27.1%,7.3%,.,-4.3%
COc1cc2c(cc1OC)C(c1ccc(F)cc1)N(c1ccccc1)C(=O)C2 (configuration not stated),-15.6%,-33.0%[59 µM],.,19.6%,.,-11.0%
O=S(=O)(c1ccc2ncsc2c1)N1CCN(c2nc(-c3cccs3)nc3ccccc23)CC1,-22.4%,.,.,5.8%,.,.
O=C(CN1CCCCC1CO)c1ccc(OC(F)F)cc1 (configuration not stated),2.1%,56.2µM*,16.0%,47.7%,-31.1%,-14.4%
Cc1onc(-c2ccccc2)c1C(=O)NC(=S)NNC(=O)c1ccc(O)cc1,?,3.8%[59 µM],-26.8%,-7.4%,34.1%,3.1%
COc1ccccc1/C=C1\SC(=S)N(C(C(=O)O)c2ccccc2)C1=O (configuration not stated),2.9%[11.4 µM],?,56.2µM*,27.6%,-9.2%,-35.5%
COc1cccc(C(=O)OCC(=O)Nc2sc3c(c2C(N)=O)CCC3)c1O,?,?,.,-1.9%,?,50.1µM*
Cc1ccccc1-n1sc2cc(F)ccc2c1=O,4.47µM*,-112.7%,0.562µM*,15.8µM*,.,4.47µM*
COc1ccc(-c2nnc(SCC(=O)NC3CCCCC3)n2N)cc1,-10.5%,44.7µM*,.,33.8%,9.9%,6.9%
Cc1ccc(CCNc2ccccc2C)cn1,-23.3%,-22.6%[59 µM],16.7%,-3.5%,-3.8%,7.9%
COc1ccccc1N1CCN(C(=O)c2cn(C)c3ccc(S(=O)(=O)N(C)C4CCCCC4)cc3c2=O)CC1,4.0%,9.4%[59 µM],.,32.0%,.,.
COc1ccc(NC2=CC(=O)N(C)C2=O)cc1,-15.3%,-23.3%[59 µM],-22.1%,32.1%,-1.6%,-13.5%
COc1ccccc1NC(=O)C1=C(C)Nc2nnnn2C1c1ccccc1OC (configuration not stated),-14.8%,-21.1%[12.7 µM],10.7%,34.0%,.,1.9%
CC(C)(C)NC(=O)NC(=O)CN1CCN(S(=O)(=O)c2ccccc2)CC1,-19.9%,5.5%,10.5%,-1.6%,.,-16.5%
COc1cccc(CNC(=O)Nc2cccs2)c1,-22.2%,44.7µM*,44.7µM*,-5.7%,-7.4%,-13.0%
CC(=O)NCC(=O)N[C@H](CCC(=O)O)C(=O)O,.,3.4%[59 µM],-2.4%,.,.,.
